The supplement of paper PMC6555819

Experiments:
Assay in all cases: PBM binding z-score (relative to random genomic background probes); higher = stronger binding; sequences stand for … in GC…GCGATTGACAGCGTAGAATGAAGG
[1] = test system: FXR:RXRa (NR concentration 270 nM, RXRa partner concentration 90 nM)
Procedure, shortened: (§1)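 Antibodies against each partner of ligand-free nuclear receptor dimers (one per run) detected binding on custom Agilent 4×180K protein-binding microarrays after 1 h incubation. The double-stranded probes had 34-nt variable regions carrying direct-repeat seeds, single-nucleotide variants, half-site ablations and random human genomic background sequences. Binding z-scores, from regression-normalized fluorescence, use the random background probes as reference.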

[2] = test system: LXRa:RXRa (NR concentration 270 nM, RXRa partner concentration 90 nM)
Procedure, shortened: as §1

[3] = test system: LXRa homodimer (NR concentration 270 nM)
Procedure, shortened: as §1

[4] = test system: LXRb:RXRa (NR concentration 270 nM, RXRa partner concentration 90 nM)
Procedure, shortened: as §1

[5] = test system: LXRb homodimer (NR concentration 270 nM)
Procedure, shortened: as §1

[6] = test system: PPARa:RXRa (NR concentration 270 nM, RXRa partner concentration 90 nM)
Procedure, shortened: as §1

[7] = test system: PPARg:RXRa (NR concentration 180 nM, RXRa partner concentration 90 nM)
Procedure, shortened: as §1

[8] = test system: PPARg:RXRa 270nM:90nM, anti-RXR (NR concentration 270 nM, RXRa partner concentration 90 nM)
Procedure, shortened: as §1

[9] = test system: PPARg:RXRa 30nM:10nM, anti-RXR (NR concentration 30 nM, RXRa partner concentration 10 nM)
Procedure, shortened: as §1

[10] = test system: PPARg:RXRa 90nM:30nM, anti-RXR (NR concentration 90 nM, RXRa partner concentration 30 nM)
Procedure, shortened: as §1

[11] = test system: PPARg:RXRa DBDmut IVT, anti-RXR (DBD mutation: RXRa K156A/R161A, NR concentration 270 nM, RXRa partner concentration 90 nM)
Procedure, shortened: as §1

[12] = test system: PPARg:RXRa IVT, anti-PPARg (NR concentration 270 nM, RXRa partner concentration 90 nM)
Procedure, shortened: as §1

[13] = test system: PPARg DBDmut:RXRa IVT, anti-PPARg (DBD mutation: PPARg1 K132A/R137A, NR concentration 270 nM, RXRa partner concentration 90 nM)
Procedure, shortened: as §1

[14] = test system: PPARg DBDmut IVT, anti-PPARg (DBD mutation: PPARg1 K132A/R137A, NR concentration 270 nM)
Procedure, shortened: as §1

[15] = test system: PPARg homodimer (NR concentration 180 nM)
Procedure, shortened: as §1

[16] = test system: PXR:RXRa (NR concentration 270 nM, RXRa partner concentration 90 nM)
Procedure, shortened: as §1

[17] = test system: PXR homodimer (NR concentration 270 nM)
Procedure, shortened: as §1

[18] = test system: RARa:RXR (NR concentration 270 nM, RXRa partner concentration 90 nM)
Procedure, shortened: as §1

[19] = test system: RARa homodimer (NR concentration 270 nM)
Procedure, shortened: as §1

[20] = test system: RARb:RXRa (NR concentration 270 nM, RXRa partner concentration 90 nM)
Procedure, shortened: as §1

| Sequence | PBM binding z-score [1] | PBM binding z-score [2] | PBM binding z-score [3] | PBM binding z-score [4] | PBM binding z-score [5] | PBM binding z-score [6] | PBM binding z-score [7] | PBM binding z-score [8] | PBM binding z-score [9] | PBM binding z-score [10] | PBM binding z-score [11] | PBM binding z-score [12] | PBM binding z-score [13] | PBM binding z-score [14] | PBM binding z-score [15] | PBM binding z-score [16] | PBM binding z-score [17] | PBM binding z-score [18] | PBM binding z-score [19] | PBM binding z-score [20] |
| --- | --- | --- | --- | --- | --- | --- | --- | --- | --- | --- | --- | --- | --- | --- | --- | --- | --- | --- | --- | --- |
| CGAACTAGGTCATCCAAGACAGTGAATACATTGA | 4.2 | 2.37 | 0.551 | 2.26 | 0.197 | 4.78 | 8.08 | 6.67 | 4.23 | 5.9 | 8.33 | 8.19 | 3.65 | 2.15 | 1.93 | 1.67 | 0.36 | 2.67 | 1.01 | 3.95 |
| CCTTACGGGTCACGAGGTTAGAGCACGACGAGCG | 6.98 | 4.06 | 0.353 | 3.58 | 0.0179 | 5.8 | 7.39 | 6.87 | 3.49 | 6.11 | 4.55 | 5.59 | 2.76 | 1.38 | 2.96 | 4.32 | -0.124 | 5.72 | 0.978 | 4.6 |
| CCGAGTAGTTTATGGGGCATTCAGGCAACGGTGA | 0.0687 | -0.0173 | -0.197 | 0.53 | -0.0668 | 0.806 | 0.147 | 0.448 | -0.234 | 0.108 | 1.6 | 1.4 | -0.427 | -0.259 | 0.266 | -0.181 | -0.00127 | -0.101 | -0.193 | 0.282 |
| TCTTGTAGATCTAAGGTTAAGAAAGCCGAAGCCT | 0.97 | 0.808 | 0.287 | 1.16 | -0.127 | 1.98 | 1.85 | 3.71 | 3.41 | 4.08 | 1.71 | 0.863 | 0.224 | -0.213 | 0.385 | 0.921 | -0.35 | 1.55 | -0.0766 | 0.9 |
| GCGACTGGGGTATCAGCAGGTTACCATAACTTAA | -0.215 | 0.488 | -0.233 | 0.757 | -0.459 | 0.871 | 0.146 | 0.0504 | -0.489 | -0.489 | 1.21 | 0.938 | -0.348 | -0.554 | 0.313 | -0.149 | -0.238 | 0.3 | -0.218 | 0.249 |
| GCTCGGAGGAAAAGGTCAGAGCTTTGTCCGTAGA | 2.6 | 3.37 | 0.256 | 2.58 | -0.596 | 3.83 | 2.82 | 4.46 | 1.36 | 4.22 | -0.0327 | 1.11 | -1.39 | -0.963 | 1.55 | 2.93 | -0.551 | 3.96 | 0.159 | 3.95 |
| GCTTGTAGATCAAGGTTACGAAAGACTAAGCTAA | 0.195 | 1.01 | -0.347 | 0.883 | -0.378 | 1.97 | 0.804 | 1.64 | 0.408 | 1.13 | 1.65 | 1.67 | -0.122 | -0.483 | 0.354 | 0.724 | -0.00407 | 1.23 | 0.273 | 0.947 |
| GCTCGGAGGACAATGTCAGAGCTTTGTCCGTAGA | -0.623 | -0.613 | -0.612 | -0.519 | -0.999 | -0.586 | -0.765 | -0.898 | -1.25 | -1.01 | -0.596 | -0.513 | -1.4 | -0.198 | -1.02 | -0.494 | -0.648 | -0.772 | -1.31 | 0.788 |
| CCGATTGGGGCAAGGTTACCATAACGCACAGCCA | 0.189 | 0.481 | -0.246 | 0.649 | -1.05 | 1.28 | 1.44 | 1.49 | 0.0472 | 0.943 | 1.32 | 1.29 | -0.839 | -0.45 | 0.0331 | 0.36 | -0.458 | 0.793 | -0.365 | 1.67 |
| ATCTCTAGGTAAGACTCGGTTCAGTGAAGAACGC | 0.472 | 0.583 | 0.614 | 0.263 | 1.07 | -0.0579 | -0.0197 | 0.126 | 0.0672 | 0.278 | 2.07 | 1.14 | 0.784 | 0.701 | 0.702 | 0.669 | 1.18 | 0.0867 | 1.5 | 0.192 |
| CATACAGCGTCAGCTAGGCCAGAGTAGGGACGGC | -0.554 | -0.839 | -0.547 | -1.42 | -0.647 | -1.05 | 0.332 | -0.936 | -0.344 | -0.884 | -0.164 | -0.272 | -0.28 | 0.0344 | -0.557 | -1.3 | -0.659 | -0.799 | -0.655 | -0.287 |
| CCGAGTTGGTCAGGAGGTCACACACCGGATATGA | 3.49 | 3.18 | 1.86 | 2.93 | -0.213 | 4.03 | 2.62 | 3.24 | 0.983 | 2.36 | 0.95 | 2.61 | 0.01 | 0.0417 | 3.62 | 4.53 | 1.31 | 4.71 | 1.54 | 3.66 |
| ATATGTAGGTAATCGGGTCATTCAGTTTGCGCAT | 1.83 | 1.79 | 0.62 | 2.26 | 0.648 | 4.67 | 6.27 | 5.56 | 3.33 | 4.77 | 7.17 | 7.38 | 2.95 | 2.04 | 1.76 | 2.84 | 6.06 | 2.79 | 1.35 | 1.6 |
| TAGCCTTGGTCAGATCGGGCCAGTATACGCTATA | -0.504 | -0.892 | -0.925 | -0.995 | -0.904 | -0.565 | -0.0905 | -0.29 | -0.644 | -0.566 | -0.7 | -0.297 | -0.203 | -1.18 | -1.31 | -0.578 | -0.538 | -0.611 | -1.58 | 0.307 |
